In publication PMC12864922, “TDP-43 directly inhibits mRNA accumulation in neurites through modulation of mRNA stability” one finds binding signal data, which are given here for eight molecules.

B1: ENSMUSG00000058297.16|Spock2|155:159;163:176;185:196;210:216;225:234;240:260 (ssRNA)
RNA: GGGAGUUCUACAGUCCGACGAUCGCUUCGAUAUCCGCAUGCUACAUCUGGUAGAUAGCCCUCGACGGCCUCGGCAGGCCAGGGUGCCGACGGCCAGAAAGACAGGCCAGAAGAGACCUGGACAACAGCAGGCAACUUAGCAAAUGGAUCCGGAAGUCAGUGCGGAGGACCCUGGCUCCAGUGGGGGAGGACUGGGGACACACGCUACACACAUACACACAUAUGAGAACACACACAUACAUGUGAGAUGUGACACACACAUGUGAGAACACACAUACUGAGAACACACACACACACACACACACUCUUGCGGUCGCACUAGUGUGGAAUUCUCGGGUGUCAAGG
B2: ENSMUSG00000058297.3|Spock2|233:237;241:254 (ssRNA)
RNA: GGGAGUUCUACAGUCCGACGAUCGCUUCGAUAUCCGCAUGCUAAGAAAAGGAGACAGAAGAGGCAGGGGAGGAGGCCGAGGAGGAGGAGGGUGAGGCGGGUGAGGCAGAUGAUGGAGGCUACAUCUGGUAGAUAGCCCUCGACGGCCUCGGCAGGCCAGGGUGCCGACGGCCAGAAAGACAGGCCAGAAGAGACCUGGACAACAGCAGGCAACUUAGCAAAUGGAUCCGGAAGUCAGUGCGGAGGACCCUGGCUCCAGUGGGGGAGGACUGGGGACACACGCUACACACAUACACACAUAUGACUCUUGCGGUCGCACUAGUGUGGAAUUCUCGGGUGUCAAGG
B3: ENSMUSG00000058297.15|Spock2|161:165;169:182;191:202;216:222;231:240;246:260 (ssRNA)
RNA: GGGAGUUCUACAGUCCGACGAUCGCUUCGAUAUCCGCAUGCUAAGGCUACAUCUGGUAGAUAGCCCUCGACGGCCUCGGCAGGCCAGGGUGCCGACGGCCAGAAAGACAGGCCAGAAGAGACCUGGACAACAGCAGGCAACUUAGCAAAUGGAUCCGGAAGUCAGUGCGGAGGACCCUGGCUCCAGUGGGGGAGGACUGGGGACACACGCUACACACAUACACACAUAUGAGAACACACACAUACAUGUGAGAUGUGACACACACAUGUGAGAACACACAUACUGAGAACACACACACACACACUCUUGCGGUCGCACUAGUGUGGAAUUCUCGGGUGUCAAGG
B4: ENSMUSG00000058297.15|Spock2 (ssRNA)
RNA: GGGAGUUCUACAGUCCGACGAUCGCUUCGAUAUCCGCAUGCUAAGGCUACAUCUGGUAGAUAGCCCUCGACGGCCUCGGCAGGCCAGGGUGCCGACGGCCAGAAAGACAGGCCAGAAGAGACCUGGACAACAGCAGGCAACUUAGCAAAUGGAUCCGGAAGUCAGUGCGGAGGACCCUGGCUCCAGUGGGGGAGGACUGGGGAGUGUGGCUUGUGUGUAUGUGUGAUAUGAGAUGUGUGUGUAUGAUGUGAGAUGUGAGUGUGUGAUGUGAGAUGUGUGUAUGUGAGAUGUGUGUGUGUGUGUCUCUUGCGGUCGCACUAGUGUGGAAUUCUCGGGUGUCAAGG
B5: ENSMUSG00000058297.14|Spock2|167:171;175:188;197:208;222:228;237:246;252:260 (ssRNA)
RNA: GGGAGUUCUACAGUCCGACGAUCGCUUCGAUAUCCGCAUGCUAUGAUGGAGGCUACAUCUGGUAGAUAGCCCUCGACGGCCUCGGCAGGCCAGGGUGCCGACGGCCAGAAAGACAGGCCAGAAGAGACCUGGACAACAGCAGGCAACUUAGCAAAUGGAUCCGGAAGUCAGUGCGGAGGACCCUGGCUCCAGUGGGGGAGGACUGGGGACACACGCUACACACAUACACACAUAUGAGAACACACACAUACAUGUGAGAUGUGACACACACAUGUGAGAACACACAUACUGAGAACACACACACUCUUGCGGUCGCACUAGUGUGGAAUUCUCGGGUGUCAAGG
B6: ENSMUSG00000058297.16|Spock2 (ssRNA)
RNA: GGGAGUUCUACAGUCCGACGAUCGCUUCGAUAUCCGCAUGCUACAUCUGGUAGAUAGCCCUCGACGGCCUCGGCAGGCCAGGGUGCCGACGGCCAGAAAGACAGGCCAGAAGAGACCUGGACAACAGCAGGCAACUUAGCAAAUGGAUCCGGAAGUCAGUGCGGAGGACCCUGGCUCCAGUGGGGGAGGACUGGGGAGUGUGGCUUGUGUGUAUGUGUGAUAUGAGAUGUGUGUGUAUGAUGUGAGAUGUGAGUGUGUGAUGUGAGAUGUGUGUAUGUGAGAUGUGUGUGUGUGUGUGUGUGUCUCUUGCGGUCGCACUAGUGUGGAAUUCUCGGGUGUCAAGG
B7: ENSMUSG00000058297.14|Spock2 (ssRNA)
RNA: GGGAGUUCUACAGUCCGACGAUCGCUUCGAUAUCCGCAUGCUAUGAUGGAGGCUACAUCUGGUAGAUAGCCCUCGACGGCCUCGGCAGGCCAGGGUGCCGACGGCCAGAAAGACAGGCCAGAAGAGACCUGGACAACAGCAGGCAACUUAGCAAAUGGAUCCGGAAGUCAGUGCGGAGGACCCUGGCUCCAGUGGGGGAGGACUGGGGAGUGUGGCUUGUGUGUAUGUGUGAUAUGAGAUGUGUGUGUAUGAUGUGAGAUGUGAGUGUGUGAUGUGAGAUGUGUGUAUGUGAGAUGUGUGUGUCUCUUGCGGUCGCACUAGUGUGGAAUUCUCGGGUGUCAAGG
B8: ENSMUSG00000058297.2|Spock2|239:243;247:260 (ssRNA)
RNA: GGGAGUUCUACAGUCCGACGAUCGCUUCGAUAUCCGCAUGCUAUGAGGAAGAAAAGGAGACAGAAGAGGCAGGGGAGGAGGCCGAGGAGGAGGAGGGUGAGGCGGGUGAGGCAGAUGAUGGAGGCUACAUCUGGUAGAUAGCCCUCGACGGCCUCGGCAGGCCAGGGUGCCGACGGCCAGAAAGACAGGCCAGAAGAGACCUGGACAACAGCAGGCAACUUAGCAAAUGGAUCCGGAAGUCAGUGCGGAGGACCCUGGCUCCAGUGGGGGAGGACUGGGGACACACGCUACACACAUACACACCUCUUGCGGUCGCACUAGUGUGGAAUUCUCGGGUGUCAAGG

The full ranking holds about 9,900 sequences; the median of “r (bound/input frequency ratio)” is about 0.7, and the highest 2% start at about 6.5. The sample holds the highest values, similar sequences and a random draw of the others, so the mix is not that of the screen.

TDP-43, sequence (Q13148 whole entry): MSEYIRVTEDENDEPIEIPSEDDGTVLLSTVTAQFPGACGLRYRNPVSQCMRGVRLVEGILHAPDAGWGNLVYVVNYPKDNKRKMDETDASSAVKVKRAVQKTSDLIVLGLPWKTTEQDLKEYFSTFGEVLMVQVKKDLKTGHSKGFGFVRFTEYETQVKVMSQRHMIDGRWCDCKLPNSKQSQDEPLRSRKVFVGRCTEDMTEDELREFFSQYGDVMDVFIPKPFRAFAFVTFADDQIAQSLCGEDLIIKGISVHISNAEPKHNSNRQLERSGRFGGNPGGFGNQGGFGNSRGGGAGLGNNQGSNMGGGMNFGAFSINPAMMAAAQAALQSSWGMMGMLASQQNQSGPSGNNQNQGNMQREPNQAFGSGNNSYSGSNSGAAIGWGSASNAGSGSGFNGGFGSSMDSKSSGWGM

This test concerns the target TDP-43 (Homo sapiens, UniProt Q13148 1-414). The test can be described thus: RNA Bind-n-Seq with designed 260-mer pool; 25 mM Tris-HCl, 150 mM KCl, 3 mM MgCl2, BSA (printed 500 mg/mL), 20 units/mL SUPERase IN; pH not stated; 500 nM RNA pool, 1 h, 4 C; TDP-43 5, 50, 500 nM; high values mean tight binding. The conditions noted are these: protein: recombinant; tags: SBP (GST cleaved off with PreScission; pGEX-GST-SBP). An outline of the steps: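 Binding (R) is the ratio of each oligo's mapped-read-normalized abundance in the bound fraction to its abundance in the input. To obtain it, SBP-tagged recombinant TDP-43 (5, 50 or 500 nM) on streptavidin beads was incubated with 500 nM of an in vitro-transcribed 260-nt 3′ UTR oligo pool for 1 h at 4 °C in 25 mM Tris-HCl, 150 mM KCl, 3 mM MgCl2, BSA and SUPERase IN. The RNA retained after washing was released with biotin, then reverse transcribed, amplified by PCR and sequenced.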
B1: the binding signal was 2.54 R (bound/input frequency ratio).

On to B2, for which the binding signal was 2.67 R (bound/input frequency ratio).

With B3, the binding signal is 2.53 R (bound/input frequency ratio).

Regarding B4, the binding signal is 7.97 R (bound/input frequency ratio).

B5: the binding signal was 1.95 R (bound/input frequency ratio).

With B6, the binding signal is 7.85 R (bound/input frequency ratio).

As to B7, the binding signal is 8.13 R (bound/input frequency ratio).

Regarding B8, the binding signal was 2.26 R (bound/input frequency ratio).
